# Data published in ChEMBL document CHEMBL4513146, “CO-ADD screening of Karazin Kharkiv National University (Ukraine) compounds”.
# Potency and affinity values are given separately.
# Tested on: Candida albicans
# Settings: Concentration 32 ug.mL-1; ASSAY_TEST Inhibition of Fungal Growth; detection method Absorption (OD530)
row,SMILES,Inhibition [%]
1,CC1CCCN(c2nccn3c(=O)n(CC(=O)Nc4ccc5c(c4)OCO5)nc23)C1 (stereo not given),-0.45
2,Cc1ccc(NC(=O)Cn2nc3c(Oc4ccccc4Cl)nccn3c2=O)cc1F,0.49
3,CCOC(=O)c1ccc(NC(=O)Cn2nc3ccc(SC(C)(C)C)nn3c2=O)cc1,5.28
4,Cc1cccc(C)c1NC(=O)CSc1nc2ccccc2n2c(C)nnc12,0.67
5,COc1cc(NC(=O)C(C)Sc2nnc3c(=O)n(-c4ccc(F)cc4)ccn23)cc(OC)c1 (stereo not given),7.68
6,Cc1ccc(N(CC(=O)OC(C)(C)C)S(=O)(=O)c2ccc3nnc(C)n3c2)cc1,1.78
7,COc1ccc(NC(=O)Cn2nc3c(Sc4ccccc4)nccn3c2=O)cc1Cl,0.73
8,NC(=O)CSc1nnc2c(=O)n(-c3ccc(F)cc3)ccn12,2.37
9,Cn1c(=O)c2ccc(C(=O)NC3CCCC3)cc2n2c(SCC(=O)Nc3cc(F)ccc3F)nnc12,0.81
10,Cc1ccc(C)c(Cn2nc3n(CCC(C)C)c(=O)c4sccc4n3c2=O)c1,0.71
11,COc1cccc(NC(=O)Cn2nc3c4c5c(sc4ncn3c2=O)CCCC5)c1,6.83
12,Cc1ccc(Oc2nccn3c(=O)n(CC(=O)Nc4ccc(Br)cc4)nc23)cc1,10.23
13,CC(C)Cn1c(=O)c2ccc(C(=O)NC3CCCCC3)cc2n2c(=O)n(CC#N)nc12,-0.09
14,Cc1ccc(Oc2nccn3c(=O)n(CC(=O)NCc4cccs4)nc23)cc1,2.18
15,Cc1nnc2ccc(S(=O)(=O)N(Cc3cccc(Cl)c3)c3ccc(F)cc3)cn12,2.21
